PMC7862700, “An all-to-all approach to the identification of sequence-specific readers for epigenetic DNA modifications on cytosine”

Tests used:
Assay in all cases: DAPPL (digital affinity profiling via proximity ligation, sequencing); 10 mM Tris-HCl pH 7.5, 50 mM NaCl, 1 mM DTT, 4% glycerol, room temperature, 30 min; GST-TFs on glutathione beads, 16-mer random dsDNA library, 0.1% formaldehyde crosslink after washing; high values mean tight binding
Details in all cases: protein: recombinant; tags: N-terminal GST; dsDNA, one strand shown
[1] = target: T1, ERF (Homo sapiens, UniProt P50548 1-548)
T1 sequence: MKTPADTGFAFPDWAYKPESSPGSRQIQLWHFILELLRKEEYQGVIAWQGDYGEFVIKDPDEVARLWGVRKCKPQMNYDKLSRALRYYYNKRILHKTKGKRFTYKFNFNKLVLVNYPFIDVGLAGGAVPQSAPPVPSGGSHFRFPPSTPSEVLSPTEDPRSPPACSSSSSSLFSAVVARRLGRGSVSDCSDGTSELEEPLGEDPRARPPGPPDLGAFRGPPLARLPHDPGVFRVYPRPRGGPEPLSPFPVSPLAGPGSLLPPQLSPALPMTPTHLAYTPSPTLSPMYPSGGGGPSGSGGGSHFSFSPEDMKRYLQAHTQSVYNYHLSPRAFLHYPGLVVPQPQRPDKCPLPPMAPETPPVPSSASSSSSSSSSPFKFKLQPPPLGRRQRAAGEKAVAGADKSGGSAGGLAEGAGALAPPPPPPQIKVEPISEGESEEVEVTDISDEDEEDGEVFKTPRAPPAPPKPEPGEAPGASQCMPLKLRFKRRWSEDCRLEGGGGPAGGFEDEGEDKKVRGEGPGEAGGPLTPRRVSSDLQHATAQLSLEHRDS
How it was run: (§1)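 After expression in yeast as GST fusions, human transcription factors were bound to glutathione beads, DNA-barcoded and mixed with a tag-only sample. The pools were incubated with 200 nmole of a 16-mer random double-stranded DNA library in Tris/NaCl/DTT/glycerol buffer (30 min, room temperature), washed and crosslinked with 0.1% formaldehyde. Proximity ligation with BsaI/T4 ligase ran for 1 h at 37 °C, before PCR amplification and sequencing on an Illumina NextSeq500. Binding signal is a hexamer's read frequency for a factor divided by its frequency for the tag-only sample.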

[2] = target: T2, ETV3L (Homo sapiens, UniProt Q6ZN32 1-361)
T2 sequence: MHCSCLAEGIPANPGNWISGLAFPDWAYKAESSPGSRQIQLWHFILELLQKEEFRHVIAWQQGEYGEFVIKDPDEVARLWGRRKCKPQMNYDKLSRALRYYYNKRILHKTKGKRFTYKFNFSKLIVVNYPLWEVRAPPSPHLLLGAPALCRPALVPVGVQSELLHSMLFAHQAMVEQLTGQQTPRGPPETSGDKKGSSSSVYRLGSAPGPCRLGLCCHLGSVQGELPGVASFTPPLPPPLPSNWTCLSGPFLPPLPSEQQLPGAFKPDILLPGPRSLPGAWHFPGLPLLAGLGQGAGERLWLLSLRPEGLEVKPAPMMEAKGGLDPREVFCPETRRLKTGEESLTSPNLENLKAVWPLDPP
How it was run: as §1

[3] = target: T3, ETS2 (Homo sapiens, UniProt P15036 1-469)
T3 sequence: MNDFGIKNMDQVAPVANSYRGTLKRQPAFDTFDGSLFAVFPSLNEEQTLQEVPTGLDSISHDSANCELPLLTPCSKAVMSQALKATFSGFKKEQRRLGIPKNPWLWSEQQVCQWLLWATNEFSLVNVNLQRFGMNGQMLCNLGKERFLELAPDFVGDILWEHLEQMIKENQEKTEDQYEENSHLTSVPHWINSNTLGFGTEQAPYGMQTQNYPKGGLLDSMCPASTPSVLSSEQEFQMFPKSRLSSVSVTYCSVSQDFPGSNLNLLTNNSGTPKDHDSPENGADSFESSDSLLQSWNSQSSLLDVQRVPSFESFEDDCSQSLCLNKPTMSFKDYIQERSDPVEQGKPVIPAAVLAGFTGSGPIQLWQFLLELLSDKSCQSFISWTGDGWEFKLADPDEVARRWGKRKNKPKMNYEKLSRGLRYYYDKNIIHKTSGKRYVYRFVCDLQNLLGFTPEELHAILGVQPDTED
How it was run: as §1

[4] = target: T4, SPDEF (Homo sapiens, UniProt O95238 1-335)
T4 sequence: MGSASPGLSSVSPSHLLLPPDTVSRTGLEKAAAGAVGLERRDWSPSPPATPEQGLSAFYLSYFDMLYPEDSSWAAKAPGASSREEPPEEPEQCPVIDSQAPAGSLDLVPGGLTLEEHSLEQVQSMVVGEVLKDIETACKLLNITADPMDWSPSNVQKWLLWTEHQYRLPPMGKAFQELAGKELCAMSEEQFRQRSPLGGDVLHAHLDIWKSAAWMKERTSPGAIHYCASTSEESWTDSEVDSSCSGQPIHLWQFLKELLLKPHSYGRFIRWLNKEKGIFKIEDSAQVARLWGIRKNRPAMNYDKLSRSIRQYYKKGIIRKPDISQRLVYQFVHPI
How it was run: as §1

[5] = target: T5, ETV7 (Homo sapiens, UniProt Q9Y603 1-341)
T5 sequence: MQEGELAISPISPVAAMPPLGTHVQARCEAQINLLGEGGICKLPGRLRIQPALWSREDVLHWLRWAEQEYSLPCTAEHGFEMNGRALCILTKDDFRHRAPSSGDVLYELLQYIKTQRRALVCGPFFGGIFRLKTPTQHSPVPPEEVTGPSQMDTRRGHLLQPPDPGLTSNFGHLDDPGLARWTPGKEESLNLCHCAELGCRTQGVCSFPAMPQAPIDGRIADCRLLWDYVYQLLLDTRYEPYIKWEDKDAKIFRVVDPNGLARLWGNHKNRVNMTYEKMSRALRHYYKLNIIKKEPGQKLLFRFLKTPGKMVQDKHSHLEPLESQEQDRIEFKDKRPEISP
How it was run: as §1

[6] = target: T6, ELF5 (Homo sapiens, UniProt Q9UKW6-2 1-255)
T6 sequence: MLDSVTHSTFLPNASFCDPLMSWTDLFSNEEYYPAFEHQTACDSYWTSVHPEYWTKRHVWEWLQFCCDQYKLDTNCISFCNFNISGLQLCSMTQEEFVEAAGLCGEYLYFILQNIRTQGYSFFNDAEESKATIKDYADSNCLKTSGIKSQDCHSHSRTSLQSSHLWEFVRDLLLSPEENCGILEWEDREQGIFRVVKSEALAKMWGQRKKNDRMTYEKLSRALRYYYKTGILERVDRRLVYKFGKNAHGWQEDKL
How it was run: as §1

[7] = target: T7, ETV3 (Homo sapiens, UniProt P41162-2 1-143)
T7 sequence: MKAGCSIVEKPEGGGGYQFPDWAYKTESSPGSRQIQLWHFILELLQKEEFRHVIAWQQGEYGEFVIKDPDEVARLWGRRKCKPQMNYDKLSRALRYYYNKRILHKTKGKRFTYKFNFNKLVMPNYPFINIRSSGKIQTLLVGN
How it was run: as §1

[8] = target: ETV6 (Homo sapiens, UniProt P41212 1-452)
ETV6, sequence (P41212 whole entry): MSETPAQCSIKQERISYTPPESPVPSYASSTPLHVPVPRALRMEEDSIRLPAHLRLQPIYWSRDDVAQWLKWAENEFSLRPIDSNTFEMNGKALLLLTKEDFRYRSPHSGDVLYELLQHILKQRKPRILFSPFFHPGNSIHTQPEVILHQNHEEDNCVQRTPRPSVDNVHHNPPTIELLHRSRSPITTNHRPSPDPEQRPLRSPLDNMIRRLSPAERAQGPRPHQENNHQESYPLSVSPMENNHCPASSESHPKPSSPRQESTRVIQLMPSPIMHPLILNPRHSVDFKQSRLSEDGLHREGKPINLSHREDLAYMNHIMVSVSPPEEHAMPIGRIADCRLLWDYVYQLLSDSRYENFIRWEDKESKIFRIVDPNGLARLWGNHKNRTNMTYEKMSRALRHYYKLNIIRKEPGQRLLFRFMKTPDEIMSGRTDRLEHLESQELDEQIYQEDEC
How it was run: as §1

Row | Sequence | binding signal [1] | binding signal [2] | binding signal [3] | binding signal [4] | binding signal [5] | binding signal [6] | binding signal [7] | binding signal [8]
1 | GACTCT | 1.58 fold enrichment (6-mer frequency, TF over GST control) | 1.32 fold enrichment (6-mer frequency, TF over GST control) | 1.36 fold enrichment (6-mer frequency, TF over GST control) | 1.21 fold enrichment (6-mer frequency, TF over GST control) | 1.23 fold enrichment (6-mer frequency, TF over GST control) | 1.22 fold enrichment (6-mer frequency, TF over GST control) | 1.22 fold enrichment (6-mer frequency, TF over GST control) | 1.16 fold enrichment (6-mer frequency, TF over GST control)
2 | CTAATC | 1.31 fold enrichment (6-mer frequency, TF over GST control) | 1.34 fold enrichment (6-mer frequency, TF over GST control) | 1.32 fold enrichment (6-mer frequency, TF over GST control) | 1.34 fold enrichment (6-mer frequency, TF over GST control) | 1.41 fold enrichment (6-mer frequency, TF over GST control) | 1.33 fold enrichment (6-mer frequency, TF over GST control) | 1.32 fold enrichment (6-mer frequency, TF over GST control) | 1.35 fold enrichment (6-mer frequency, TF over GST control)
3 | CTCCCC | 1.51 fold enrichment (6-mer frequency, TF over GST control) | 1.29 fold enrichment (6-mer frequency, TF over GST control) | 1.33 fold enrichment (6-mer frequency, TF over GST control) | 1.28 fold enrichment (6-mer frequency, TF over GST control) | 1.37 fold enrichment (6-mer frequency, TF over GST control) | 1.33 fold enrichment (6-mer frequency, TF over GST control) | 1.38 fold enrichment (6-mer frequency, TF over GST control) | 1.36 fold enrichment (6-mer frequency, TF over GST control)
4 | TTCGGT | 1.18 fold enrichment (6-mer frequency, TF over GST control) | 1.11 fold enrichment (6-mer frequency, TF over GST control) | 1.16 fold enrichment (6-mer frequency, TF over GST control) | 1.13 fold enrichment (6-mer frequency, TF over GST control) | 1.15 fold enrichment (6-mer frequency, TF over GST control) | 1.06 fold enrichment (6-mer frequency, TF over GST control) | 1.07 fold enrichment (6-mer frequency, TF over GST control) | 1.22 fold enrichment (6-mer frequency, TF over GST control)
5 | TGATGC | 1.48 fold enrichment (6-mer frequency, TF over GST control) | 1.61 fold enrichment (6-mer frequency, TF over GST control) | 1.58 fold enrichment (6-mer frequency, TF over GST control) | 1.45 fold enrichment (6-mer frequency, TF over GST control) | 1.54 fold enrichment (6-mer frequency, TF over GST control) | 1.52 fold enrichment (6-mer frequency, TF over GST control) | 1.67 fold enrichment (6-mer frequency, TF over GST control) | 1.52 fold enrichment (6-mer frequency, TF over GST control)
6 | TCCGGT | 3.43 fold enrichment (6-mer frequency, TF over GST control) | 3.57 fold enrichment (6-mer frequency, TF over GST control) | 3.76 fold enrichment (6-mer frequency, TF over GST control) | 5.35 fold enrichment (6-mer frequency, TF over GST control) | 3.35 fold enrichment (6-mer frequency, TF over GST control) | 4.56 fold enrichment (6-mer frequency, TF over GST control) | 4.02 fold enrichment (6-mer frequency, TF over GST control) | 4.04 fold enrichment (6-mer frequency, TF over GST control)
7 | TAACCT | 1.35 fold enrichment (6-mer frequency, TF over GST control) | 1.28 fold enrichment (6-mer frequency, TF over GST control) | 1.31 fold enrichment (6-mer frequency, TF over GST control) | 1.23 fold enrichment (6-mer frequency, TF over GST control) | 1.26 fold enrichment (6-mer frequency, TF over GST control) | 1.29 fold enrichment (6-mer frequency, TF over GST control) | 1.31 fold enrichment (6-mer frequency, TF over GST control) | 1.23 fold enrichment (6-mer frequency, TF over GST control)
8 | TAAATT | 1.3 fold enrichment (6-mer frequency, TF over GST control) | 1.32 fold enrichment (6-mer frequency, TF over GST control) | 1.17 fold enrichment (6-mer frequency, TF over GST control) | 1.21 fold enrichment (6-mer frequency, TF over GST control) | 1.27 fold enrichment (6-mer frequency, TF over GST control) | 1.19 fold enrichment (6-mer frequency, TF over GST control) | 1.21 fold enrichment (6-mer frequency, TF over GST control) | 1.28 fold enrichment (6-mer frequency, TF over GST control)
